Reference: PubChem BioAssay AID504332 (National Center for Advancing Translational Sciences (NCATS), 2011)
Where “and” joins values, the source holds several entries; their conditions need not be identical. Equal entries are not always repeated. About 31,000 (8.9%) of roughly 350,000 compounds were called active. Roughly 15% stayed inconclusive and do not appear here. The call rests on the fitted dose curve; in most records, active means well fitted inhibition curve with a large enough effect; inconclusive means small, poorly fitted or top-dose-only effect; inactive means no such curve, though single readings can be large or run the other way. For the sample, actives were picked, then their nearest neighbours and some compounds at random. The source holds several records for some structures; these can differ, active in one and inactive in another.

What follows are compounds tested against Histone-lysine N-methyltransferase EHMT2 (Homo sapiens) (UniProt Q96KQ7) (assay: qHTS Assay for Inhibitors of Histone Lysine Methyltransferase G9a). Details: G9a H3K9 monomethylation, AlphaScreen, 2 h; series mostly up to 59 µM; activity, negative = inhibition: at the top concentration.
Outline: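 Chemiluminescent proximity detection of H3K9 monomethylation, read after 10 min bead incubation in the dark. Reaction: 20 nM G9a, 500 nM biotin-H3K9 peptide, 20 uM SAM cofactor, 2 h, room temperature, following 15 min enzyme-compound preincubation.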
Further: nearly all actives have a fitted effect of over 75% in size.
On the % scale 0 is the no-effect control and ±100 the full control effect; potency means the concentration at half of the fitted maximal effect.

Sequence of Histone-lysine N-methyltransferase EHMT2 (Homo sapiens) (Q96KQ7 913-1193 limits assumed): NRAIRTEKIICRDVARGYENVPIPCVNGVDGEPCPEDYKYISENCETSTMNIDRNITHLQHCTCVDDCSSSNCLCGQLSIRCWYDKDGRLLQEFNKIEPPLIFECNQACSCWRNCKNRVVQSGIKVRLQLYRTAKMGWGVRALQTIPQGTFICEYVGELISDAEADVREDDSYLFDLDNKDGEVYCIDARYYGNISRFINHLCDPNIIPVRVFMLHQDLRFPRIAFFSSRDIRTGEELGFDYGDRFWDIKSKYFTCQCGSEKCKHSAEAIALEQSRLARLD

| SMILES | activity, negative = inhibition | Potency |
| --- | --- | --- |
| CC(=O)N1CCOc2ccc(S(=O)(=O)N3CCC(C(=O)Nc4ccccc4F)CC3)cc21 | -2.87% [at 102 µM] (inactive) | – |
| NS(=O)(=O)c1ccc(CCNc2nc(C(F)(F)F)nc3ccccc23)cc1 | – | 70.8 µM (active) |
| COc1ccc(C2=NS(=O)(=O)N(C)C(C(=O)NC(C)c3ccccc3)=C2)cc1 (stereo not drawn) | – | inactive and 14.1 µM (active) |
| Cc1cc(C)c2oc(C(=O)Nc3ccc(S(=O)(=O)N(C)c4ccccc4)cc3)cc(=O)c2c1 | 3.25% (inactive) | – |
| COc1ccc(OC)c(CN2CCN(C(=O)CNC(=O)c3cc(C)cc(C)c3)CC2)c1 | 31.1% (inactive) | – |
| Cc1cccc(N2C(=O)SC(N(CC(=O)O)c3cccc(C)c3)C2=O)c1 (stereo not drawn) | -87.4% [at 102 µM] (inactive) | – |
| Cc1ccc(S(=O)(=O)N2CCN(C(=O)c3ccc(-n4cncn4)c([N+](=O)[O-])c3)CC2)cc1 | -0.498% [at 12.7 µM] (inactive) | – |
| CN(CC(=O)Nc1c(Cl)cccc1Cl)C(=O)CC1OC(=O)c2ccccc21 (stereo not drawn) | -2.24% (inactive) | – |
| COC(=O)C(CC(=O)Nc1cc(C)ccc1C)Nc1ccccc1OC (stereo not drawn) | -11.9% [at 2.33 µM] (inactive) | – |
| Cc1ccc(-n2c(=O)c3cccnc3n2CC(=O)Nc2ccccc2C(F)(F)F)cc1C | 15.4% (inactive) | – |
| Cc1ccccc1N1CCN(C2CCCN(C(=O)c3cn4c(C)cccc4n3)C2)CC1 (stereo not drawn) | 9.34% [at 0.501 µM] (inactive) | – |
| Cc1cc(C)cc(-c2nnc(SCC(=O)NC3CC3)o2)c1 | 18.2% [at 2.33 µM] (inactive) | – |
| CS(=O)(=O)c1ccc(-c2nnc(NC(=O)c3ccc4c(c3)OCCO4)o2)cc1 | 44.7% (inactive) | – |
| COc1ccc(NC(=O)CSc2ncnc3[nH]ncc23)cc1 | 6.21% [at 102 µM] (inactive) | – |
| COC(=O)C1=C(c2ccccc2)c2ccccc2S(=O)(=O)N1CC(=O)Nc1ccccc1C(F)(F)F | -8.07% (inactive) | – |
| CCCCN(C)c1nnc(NC(=O)Nc2ccc(Br)c(C)c2)s1 | -8.76% (inactive) | – |
| CCOC(=O)c1c(-c2ccccc2)csc1NC(=S)NC(=O)c1ccccc1 | -11.6% (inactive) | – |
| CC(=O)N(Cc1cc(=O)[nH]c2ccccc12)c1ccc(C)cc1C | – | 31.6 µM (active) |
| O=C(COc1ccc(Cl)cc1)NCCS(=O)(=O)N1CCN(c2ccc(F)cc2)CC1 | -10.7% [at 102 µM] (inactive) | – |
| CC1CCN(c2oc(-c3ccccc3F)nc2C#N)CC1 | – | 7.94 µM (active) |
| COc1ccc(NC(=O)C2CCN(S(=O)(=O)c3ccc4[nH]c(=O)oc4c3)CC2)c(OC)c1 | -3.14% [at 102 µM] (inactive) | – |

| SMILES | activity, negative = inhibition | Potency |
| --- | --- | --- |
| O=C(NCc1ccncc1)c1cccc(NS(=O)(=O)c2ccc(F)c(F)c2)c1 | -0.45% (inactive) | – |
| CC1(C)O[C@@H]2[C@H](O1)[C@@H](COS(=O)(=O)O)O[C@H]2n1ccc(=O)[nH]c1=O | 2.02% [at 2.33 µM] (inactive) | – |
| CCc1ccc(S(=O)(=O)Nc2cc3c(cc2N2CCCCC2)n(C)c(=O)c(=O)n3C)cc1 | – | 44.7 µM (active) |
| COC(=O)c1cc(Oc2ccc(S(=O)(=O)N3CCOCC3)cc2[N+](=O)[O-])cc(C(=O)OC)c1 | 19.1% [at 12.7 µM] (inactive) | – |
| COC(=O)[C@H](C)[C@H]1C[C@]1(C)[C@H](NC(=O)OCc1ccccc1)c1ccccc1 | 29.2% [at 102 µM] (inactive) | – |
| C[N+]1(CC(O)COc2ccccc2)CCN(C(=O)c2ccc([N+](=O)[O-])cc2)CC1 (stereo not drawn) | – | 6.31 µM (active) |
| Cc1cccc(CNC(=O)c2cnc3sc(N4CCCCC4)nn3c2=O)c1 | 7.83% (inactive) | – |
| O=C(CN1CCN(CC(=O)Nc2ccc3c(c2)OCO3)CC1)Nc1ccc(F)cc1 | -4.1% [at 2.33 µM] (inactive) | – |
| CN(Cc1ccc(F)cc1)C(=O)COc1ccc2ccccc2c1 | 21.6% [at 102 µM] (inactive) | – |
| CCOc1cccc(-c2nnc(SCC(=O)NC3CC3)n2C)c1 | -2.25% [at 102 µM] (inactive) | – |
| COCC1CCN(C(=O)CCc2nnc(C3(c4ccc(Cl)cc4)CCC3)o2)C1 (stereo not drawn) | 11% [at 102 µM] (inactive) | – |
| COc1cc(CN2CCN(Cc3ccc(C)cc3)CC2)c([N+](=O)[O-])cc1OC | – | 4.47 µM (active) |
| Cc1ccc(CN2CCN(c3ncccn3)CC2)c(C)c1 | – | 10 µM (active) |
| CC(OC(=O)c1ccc(-n2cnnn2)cc1)C(=O)NCc1ccccc1 (stereo not drawn) | -1.43% [at 102 µM] (inactive) | – |
| Cc1cccc(NC(=O)CSc2ncc(-c3ccccc3)[nH]2)c1C | -30.7% (inactive) | – |
| Cc1cc2nc(-c3ccc(NC(=O)c4cc5ccccc5o4)cc3)oc2cc1C | -32.2% (inactive) | – |
| CCOc1ccc(-c2cc3nc(C4CCN(C(=O)OC(C)(C)C)CC4)c(C(=O)Nc4ccc(C(=O)OC)cc4)cn3n2)cc1 | -20.7% (inactive) | – |
| Cc1cccc(NC(=O)CSc2nc(-c3ccco3)cc(C(F)(F)F)n2)c1C | 8.51% (inactive) | – |
| Cc1csc2nc(COC(=O)c3ccc(NC(=O)COc4ccccc4F)cc3)cc(=O)n12 | 6.31% [at 12.7 µM] (inactive) | – |
| CCN(CC)c1nn2c(=O)c(C(=O)NCCc3ccccc3)cnc2s1 | 18.4% (inactive) | – |
| Cc1ccc(N2C(=O)CC(Nc3cccc4ccccc34)C2=O)cc1 (stereo not drawn) | – | 14.1 µM (active) |

| SMILES | activity, negative = inhibition | Potency |
| --- | --- | --- |
| Cc1cc(C)cc(NC(=O)Cn2nc(N3CCN(c4ccccc4)CC3)ccc2=O)c1 | -31.5% (inactive) | – |
| Cc1ccc(C(=O)NCCc2nnc(SCC(=O)Nc3cccc(C(=O)O)c3)n2C)cc1 | 10.2% [at 0.501 µM] (inactive) | – |
| C=CCOC(=O)C1=C(C)NC(C)=C(C(=O)OCC=C)C1c1cccs1 | 15.7% (inactive) | – |
| O=C(c1cccc([N+](=O)[O-])c1)N1CCN(C(=O)c2ccco2)CC1 | -8.6% [at 102 µM] (inactive) | – |
| Fc1cc(F)c2nc(Nc3nc4c(F)cccc4s3)sc2c1 | -39.4% (inactive) | – |
| COc1cc(-c2nn3c(-c4cccc(C)c4)nnc3s2)cc(OC)c1OC | -23.6% [at 12.7 µM] (inactive) | – |
| COC(=O)c1cc(NC(=O)CCc2c(C)nc3c4c(C)cc(C)nc4nn3c2C)cc(C(=O)OC)c1 | 5.96% (inactive) | – |
| Cc1cccn2c(=O)c3cc(C(=O)NC4CCCCC4)sc3nc12 | 3.36% [at 102 µM] (inactive) | – |
| Cc1cc(C)nc(NS(=O)(=O)c2ccc(N/C=C\C(=O)c3cccs3)cc2)n1 | – | 50.1 µM (active) |
| COc1ccccc1CNC(=O)NCc1noc2ccc(C)cc12 | 9.85% (inactive) | – |
| COc1ccc(N/N=C2/CCCCC2=O)cc1 | – | 10 µM (active) |
| O=C(CSc1nc2ccccc2s1)Nc1ccc(C(=O)O)cc1 | -6.27% (inactive) | – |
| O=[N+]([O-])c1ccc(S(=O)(=O)Nc2cccc(-c3ccc(N4CCCC4)nn3)c2)cc1 | – | 10 µM (active) |
| CCC(=O)c1ccc(OCC(=O)OCC(=O)N2CCc3ccccc3C2)cc1 | -11.3% [at 2.33 µM] (inactive) | – |
| COc1cc(NC(=O)CSC(=S)N2CCCC2)c(OC)cc1Cl | 13.5% [at 2.33 µM] (inactive) | – |
| COc1cc2[nH]c(=S)n(Cc3ccc(F)cc3)c(=O)c2cc1OC | 9.96% [at 102 µM] (inactive) | – |
| COc1ccc(S(=O)(=O)n2nc(C)c(S(=O)(=O)N3CCCCCC3)c2C)cc1 | -1.88% (inactive) | – |
| CC1CCN(C(=O)CCNC(=O)c2ccccc2)CC1 | 8.2% [at 102 µM] (inactive) | – |
| Cc1cc(=O)n2[nH]c(-c3cccc(Cl)c3)cc2n1 | -10.1% [at 102 µM] (inactive) | – |
| O=C(O)c1cc(S(=O)(=O)N(Cc2ccccc2)c2cccc(C(F)(F)F)c2)ccc1Cl | 7.94% [at 102 µM] (inactive) | – |
| COC(=O)c1nc(NC(=O)c2ccccc2)n[nH]1 | -8.15% [at 12.7 µM] (inactive) | – |
